{"source": "PubChem BioAssay AID2283197", "about": "(EPA ToxCast)", "target": "human Protein Kinase D2 (PKD2), PRKD2 (gene 25865) (UniProt Q9BZL6)", "sequence (Q9BZL6 whole entry, looked up)": "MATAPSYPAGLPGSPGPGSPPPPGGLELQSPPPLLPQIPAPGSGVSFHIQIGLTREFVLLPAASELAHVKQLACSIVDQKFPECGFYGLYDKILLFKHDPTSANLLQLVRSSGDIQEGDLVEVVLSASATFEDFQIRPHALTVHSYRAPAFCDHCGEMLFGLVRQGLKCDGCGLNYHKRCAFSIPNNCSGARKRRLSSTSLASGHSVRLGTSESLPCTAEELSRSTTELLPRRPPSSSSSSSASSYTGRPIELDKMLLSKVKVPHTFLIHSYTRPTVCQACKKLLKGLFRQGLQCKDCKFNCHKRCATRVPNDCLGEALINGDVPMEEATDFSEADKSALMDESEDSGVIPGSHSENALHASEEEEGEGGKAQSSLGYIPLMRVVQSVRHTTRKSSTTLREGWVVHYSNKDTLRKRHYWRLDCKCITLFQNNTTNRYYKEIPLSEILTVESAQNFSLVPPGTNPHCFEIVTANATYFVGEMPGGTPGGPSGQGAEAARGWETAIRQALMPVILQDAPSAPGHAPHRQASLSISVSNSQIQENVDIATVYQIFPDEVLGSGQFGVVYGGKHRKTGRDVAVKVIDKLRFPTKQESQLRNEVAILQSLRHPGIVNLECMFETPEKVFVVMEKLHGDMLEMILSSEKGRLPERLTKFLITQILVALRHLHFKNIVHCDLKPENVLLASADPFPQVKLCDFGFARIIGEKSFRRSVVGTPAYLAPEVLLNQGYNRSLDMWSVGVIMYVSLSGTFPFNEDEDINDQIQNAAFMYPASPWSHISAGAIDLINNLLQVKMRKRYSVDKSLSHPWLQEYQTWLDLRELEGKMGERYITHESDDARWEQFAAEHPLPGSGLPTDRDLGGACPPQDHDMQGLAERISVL", "assay": "NVS_ENZ_hPKD2: NovaScreen (NVS) Enzymatic Assay for human Protein Kinase D2 (PKD2)", "protocol": "NVS_ENZ_hPKD2 is a biochemical, single-readout assay that uses extracted gene-proteins in a cell-free assay. Measurements were taken 1 hour after chemical dosing in a 384-well plate.NVS_ENZ_hPKD2 is one of one assay component(s) measured or calculated from the NVS_ENZ_hPKD2 assay. It is designed to make measurements of enzyme activity, a form of enzyme reporter, as detected with fluorescence intensity signals by Fluorescence and electrophoretic mobility shift technology.Data from the assay component NVS_ENZ_hPKD2 was analyzed into 1 assay endpoint. This assay endpoint, NVS_ENZ_hPKD2, was analyzed in the positive analysis fitting direction relative to DMSO as the negative control and baseline of activity. Using a type of enzyme reporter, loss-of-signal activity can be used to understand changes in the enzymatic activity as they relate to the gene PRKD2. Furthermore, this assay endpoint can be referred to as a primary readout, because this assay has produced multiple assay endpoints where this one serves a enzymatic activity function. To generalize the intended target to other relatable targets, this assay endpoint is annotated to the kinase intended target family, where the subfamily is serine/threonine kinase. […]", "note": "Active and inactive are the calls of the source. How the source made its calls: active means hit-call score of the fitted dose curve at least 0.9, where 1 is the maximum; inactive means score below 0.9.", "data": [{"smiles": "N#CSCSc1nc2ccccc2s1", "values": [{"measurement": "outcome", "result": "inactive"}]}, {"smiles": "Oc1ccc(C(c2ccc(O)cc2)C(Cl)(Cl)Cl)cc1", "values": [{"measurement": "outcome", "result": "inactive"}]}]}
